Screening results deposited in PubChem by Broad Institute.
NSD2 HMT inh: NSD2 histone methyltransferase inhibitors, primary screen, biochemical, AlphaScreen, single concentration, set 2; NSD2 peptide methylation, 120 min; inhibition, % at 12.5 µM; actives 0.54% (n = 310,000); in the data active means inhibition above about 50%
PglD inh: C. jejuni PglD acetyltransferase inhibitors, primary screen, biochemical, DTNB colorimetric, single point; UDP-N-acetylbacillosamine N-acetyltransferase PglD (Campylobacter jejuni); purified PglD enzyme, DTNB colorimetric CoA detection; inhibition, % at 12.5 µM; actives 0.098% (n = 360,000); AID 602405, 2012; in the data active means inhibition above about 16%, passing the limit was not always enough; inconclusive means no clear call, values can overlap the other calls
ALR H2O2 inh: inhibitors of human ALR sulfhydryl oxidase, primary screen, biochemical, H2O2 detection, HRP-luminol luminescence, single point; FAD-linked sulfhydryl oxidase ALR (Homo sapiens), P55789; purified ALR, DTT oxidation; inhibition, % (no concentration beside the values); actives 3.8% (n = 290,000); AID 485317, 2010;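 active means mean replicate inhibition above about 79%, with every replicate also reaching it, limit read from the data; inconclusive means only one of the two criteria met; inactive means mean below limit and not every replicate reaching it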
Env fusion inh: inhibitors of HIV-1 Env-driven cell-cell fusion, primary screen, HeLa-JRFL effector, CEM21 target cells, luciferase | inhibition, % at 12.3 µM | actives 1.1% (n = 360,000);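 active means mean replicate inhibition score of at least 50 and every replicate individually at or above 50; inconclusive means only one of the two criteria met; inactive means mean below 50 and not all replicates reaching 50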;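 further: 0% = plate neutral controls and 100% = maraviroc near 300 nM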
Casp6 inh: human caspase-6 inhibitors, primary screen, biochemical, VEID-R110 fluorescence, single point, set 2; P55212; purified caspase-6, Z-VEID-R110 cleavage fluorescence; inhibition, % at 12.5 µM; actives 0.53% (n = 350,000); AID 686996, 2013;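 active means mean inhibition across replicates at least about 35%, with every replicate also reaching that limit, limit read from the data; inconclusive means only one of the two criteria met; inactive means neither criterion met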;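 further: 0% = median of neutral control wells and 100% = no fluorescence left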
Target sequence (P55212 24-179 limits assumed): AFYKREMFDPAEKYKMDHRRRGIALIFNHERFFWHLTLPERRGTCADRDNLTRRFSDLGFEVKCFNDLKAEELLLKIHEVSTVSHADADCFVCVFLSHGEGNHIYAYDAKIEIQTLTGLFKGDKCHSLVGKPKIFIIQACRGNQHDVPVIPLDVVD
Target sequence (P55212 194-293 limits assumed): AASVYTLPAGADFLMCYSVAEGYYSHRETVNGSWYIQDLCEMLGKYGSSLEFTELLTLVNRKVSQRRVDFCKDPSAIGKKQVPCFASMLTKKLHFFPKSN
F508del corr: F508del CFTR correction, initial screen, CFBE line, single point; activity (quench increase), % at 7.58 µM; CFBE cells, YFP halide quenching; stimulated with forskolin plus potentiator P3; % fluorescence drop versus neutral controls; actives 0.36% (n = 350,000);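 active means mean added fluorescence quench of at least 8% versus neutral control, with both replicates also reaching 8%; inconclusive means only one of the mean or replicate conditions met; inactive means mean below 8% and not both replicates reaching 8%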;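 further: cells transiently co-express mutant CFTR-F508del with the halide-sensitive YFP; corrector assay measuring rescue of mutant channel to the surface after 24 h compound exposure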
* = called active by the depositor; [ ] = another dose, or the depositor's remark. Only some compounds are listed: those with a hit (about 4.1% of all), similar ones and a draw of the others.

How did CCOc1cc(/C=C2/NC(=O)N(CC(=O)OC)C2=O)ccc1O do in these assays?
NSD2 HMT inh: -3; PglD inh: -6; ALR H2O2 inh: 96*; Env fusion inh: -13; Casp6 inh: -2; F508del corr: -2

Results for CC(C)NC(=O)N[C@H]1C=C[C@H](CC(=O)NCCN2CCCC2)O[C@H]1CO ?
PglD inh: 0; Env fusion inh: -2[16.7 µM]; Casp6 inh: 0; F508del corr: 0

How did CCN(CC)c1ccc(NC(=O)COC(=O)/C=C/c2nc3ccccc3s2)cc1 do in these assays?
NSD2 HMT inh: 1; ALR H2O2 inh: 99*; Env fusion inh: 18

Results for COCCN=c1scc(-c2cccs2)n1/N=C/c1ccc(O)c(O)c1O ?
ALR H2O2 inh: 99*; Env fusion inh: 23; Casp6 inh: 15; F508del corr: -1

Results for CC(=O)Nc1ccc(S(=O)(=O)NC(C)C(=O)NCCc2ccc(F)cc2)cc1 (configuration not stated) ?
NSD2 HMT inh: -1; ALR H2O2 inh: 98*; Env fusion inh: 12; Casp6 inh: 0; F508del corr: -1

Results for COc1ccc(NC(=O)N2CCCCN3[C@H](C2)[C@@H](c2ccc(C#Cc4ccccc4)cc2)[C@@H]3CO)cc1 ?
PglD inh: -2; Casp6 inh: -2; F508del corr: 6

How did O=C(C[C@@H]1CC[C@H](NC(=O)Cc2ccccn2)[C@H](CO)O1)NCCCN1CCOCC1 do in these assays?
PglD inh: 1; Env fusion inh: 5[16.7 µM]; Casp6 inh: -1; F508del corr: -1

What do the screens show for `COc1ccc(/C=N/Nc2cc(C)nc(N3CCOCC3)n2)cc1OC`?
NSD2 HMT inh: 1; PglD inh: 6; ALR H2O2 inh: 6; Env fusion inh: -5; Casp6 inh: 0; F508del corr: -1

Results for CN(C)C(=O)[C@@H]1[C@@H](CO)[C@@H]2Cn3c(ccc(C4=CCCC4)c3=O)[C@@H]2N1C(=O)Cc1cccnc1 ?
PglD inh: 0; Casp6 inh: -12; F508del corr: 1

What do the screens show for `CCN(CC)c1nc(Nc2ccccc2)nc(Oc2ccc(=O)[nH]n2)n1`?
NSD2 HMT inh: 6; ALR H2O2 inh: -6; Env fusion inh: 91*

What do the screens show for `Cc1oc(-c2ccc(Cl)cc2)nc1CS(=O)CC(=O)NC1CCCC1` (configuration not stated)?
NSD2 HMT inh: -5; PglD inh: 5; ALR H2O2 inh: 99*; Env fusion inh: -1; Casp6 inh: 7; F508del corr: 0

Results for N#Cc1ccccc1NC(=S)NC(=O)c1cccnc1 ?
NSD2 HMT inh: -1; PglD inh: -5; ALR H2O2 inh: 95*; Env fusion inh: 4; Casp6 inh: -2; F508del corr: 3

How did Cc1noc(C)c1NC(=O)N(C)C[C@@H]1Oc2cc(C#CCC3CCCC3)ccc2S(=O)(=O)N([C@H](C)CO)C[C@@H]1C do in these assays?
PglD inh: -3; Casp6 inh: 3; F508del corr: 1

How did Cc1ccc2oc(C(=O)Nc3ccc(S(=O)(=O)Nc4onc(C)c4C)cc3)c(C)c2c1 do in these assays?
NSD2 HMT inh: 9; PglD inh: -2; ALR H2O2 inh: 98*; Env fusion inh: 13; Casp6 inh: -4; F508del corr: 2

What do the screens show for `C[C@@H]1CN([C@H](C)CO)C(=O)c2cccc(NC(=O)Nc3ccc(C(F)(F)F)cc3)c2O[C@H]1CN(C)Cc1ccc(C(F)(F)F)cc1`?
PglD inh: 3; Env fusion inh: 59*[16.7 µM]; Casp6 inh: 1; F508del corr: 3

Results for Cc1ccc(S(=O)(=O)Nc2ccc3c(c2)CC(=O)N([C@@H](C)CO)C[C@@H](C)[C@H](CN(C)Cc2ccc(Oc4ccccc4)cc2)O3)cc1 ?
PglD inh: 3; Env fusion inh: 73*[16.7 µM]; Casp6 inh: -1; F508del corr: 4

What do the screens show for `COc1cc(/C=C2\C(=N)N3N=C(S(C)(=O)=O)SC3=NC2=O)ccc1OCCOc1ccccc1C`?
NSD2 HMT inh: 5; PglD inh: -1; ALR H2O2 inh: inconclusive; Env fusion inh: -10; Casp6 inh: 40*
